Reference: PubChem BioAssay (Tox21)
Records with an inconclusive call do not appear. Activity calls are given as the source filed them. Unless noted, calls follow the shape of the full dose curve.

Legend:
[1] = Nuclear factor erythroid 2-related factor 2/antioxidant responsive element (Nrf2/ARE) small molecule agonists: qHTS cell viability counter screen in human keratinocytes (AID 1919968; active = well fitted curve in the direction sought with a large enough effect in the repeat runs; an effect the other way counts as inactive or inconclusive; also: nearly all actives have a fitted effect of over 55% in size)
Summary of the method: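 After a 5 h attachment period, ARE-reporter keratinocytes were dosed with compounds in DMSO and then cultured 23 h at 37 C. Cell viability came from CellTiter-Fluor signal read after a further 1 h.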

[2] = Nuclear factor erythroid 2-related factor 2/antioxidant responsive element (Nrf2/ARE) small molecule agonists: luciferase reporter gene qHTS assay in human keratinocytes (AID 1919969); also: nearly all actives have a fitted effect of over 35% in size
[3] = biological target: Gonadotropin-releasing hormone receptor (Homo sapiens) (UniProt P30968); experiment: Human gonadotropin-releasing hormone receptor (GnRHR) small molecule agonists, calcium flux assay in GnRHR-HEK293 cells (AID 1920063); also: nearly all actives have a fitted effect of over 35% in size
Sequence of Gonadotropin-releasing hormone receptor (Homo sapiens) (P30968 whole entry, looked up): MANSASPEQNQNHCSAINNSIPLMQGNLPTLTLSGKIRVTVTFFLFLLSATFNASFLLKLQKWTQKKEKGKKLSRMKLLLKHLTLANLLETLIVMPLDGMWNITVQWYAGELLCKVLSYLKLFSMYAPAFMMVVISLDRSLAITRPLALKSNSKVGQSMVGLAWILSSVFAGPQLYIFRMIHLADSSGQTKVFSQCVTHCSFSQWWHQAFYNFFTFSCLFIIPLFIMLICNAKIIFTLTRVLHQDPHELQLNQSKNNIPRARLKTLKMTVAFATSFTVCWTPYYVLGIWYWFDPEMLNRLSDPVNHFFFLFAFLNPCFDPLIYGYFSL
Summary of the method: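 We seeded human GnRHR-expressing HEK293 cells for 18 hours, loaded them with calcium dye for an hour at 37 C, added test compounds, and recorded fluorescence intensity kinetically for three minutes.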

[4] = biological target: KiSS-1 receptor (Homo sapiens) (UniProt Q969F8); experiment: Human kisspeptin (KISS1R) small molecule agonists, calcium flux assay in KISS1R-HEK293 cells (AID 1920064; active = well fitted curve in the direction sought with a large enough effect in the repeat runs; an effect the other way counts as inactive or inconclusive)
Sequence of KiSS-1 receptor (Homo sapiens) (Q969F8 whole entry, looked up): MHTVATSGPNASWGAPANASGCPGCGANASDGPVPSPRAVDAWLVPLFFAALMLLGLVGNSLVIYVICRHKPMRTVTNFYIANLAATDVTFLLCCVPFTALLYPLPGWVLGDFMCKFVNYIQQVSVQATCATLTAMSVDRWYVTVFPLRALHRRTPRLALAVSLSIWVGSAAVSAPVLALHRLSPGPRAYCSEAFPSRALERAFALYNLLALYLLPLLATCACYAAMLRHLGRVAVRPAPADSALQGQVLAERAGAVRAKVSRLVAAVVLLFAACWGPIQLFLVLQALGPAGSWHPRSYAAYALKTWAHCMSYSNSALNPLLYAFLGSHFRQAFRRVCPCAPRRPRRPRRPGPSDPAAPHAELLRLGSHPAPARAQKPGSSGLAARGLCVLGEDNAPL
Summary of the method: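 Kinetic calcium assay, 1 s sampling over 3 min at Ex/Em 480/540, in HEK293 cells engineered with human KISS1R; compounds delivered in DMSO after 1 h dye loading.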

[5] = G protein-coupled receptor (GPCR) small molecule agonists, calcium flux assay: HEK293 wild type cell line counter screen (AID 1920065)
Summary of the method: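 Calcium-sensitive dye, loaded 1 h at 37 C into cells cultured 18 h, reports compound-evoked calcium release as fluorescence (Ex/Em 480/540), measured over 3 min. Agonist mode; 15-point titrations, triplicate.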

[6] = p53 small molecule agonists, cell-based qHTS assay with human liver microsomes (AID 1963577);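 also: p53 response element beta-lactamase reporter cells with liver microsomes plus NADPH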
Summary of the method: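 HLM-supplemented p53RE-bla reporter assay: 16 h compound exposure at 37 C, microsomes and NADPH each 0.5 mg/mL final, read by fluorescence intensity.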

[7] = p53 small molecule agonists, cell-based qHTS assay with rat liver microsomes (AID 1963578)
Summary of the method: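 Quantitative HTS of the Tox21 10K library: p53RE-bla cells, rat liver microsomes plus NADPH at 0.5 mg/mL final each, 16 h at 37 C, beta-lactamase fluorescence detection.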

[8] = p53 small molecule agonists, cell-based qHTS assay with human liver microsomes: qHTS cell viability counter screen (AID 1963579); also: nearly all actives have a fitted effect of over 45% in size
Summary of the method: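 Viability of p53RE-bla cells is measured as CellTiter-Glo luminescence following a 16 h, 37 C incubation with compound, liver microsomes from human donors and NADPH.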

[9] = p53 small molecule agonists, cell-based qHTS assay with rat liver microsomes: qHTS cell viability counter screen (AID 1963580); also: nearly all actives have a fitted effect of over 45% in size
Summary of the method: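 HCT-116 p53RE-bla, 4,000 cells/well, 5 h pre-incubation; cpd + rat liver microsomes 0.5 mg/mL + NADPH 0.5 mg/mL (final); 16 h, 37 C; CellTiter-Glo, 30 min RT; luminescence.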

[10] = p53 small molecule agonists, cell-based qHTS assay: qHTS cell viability counter screen (AID 1963581); also: nearly all actives have a fitted effect of over 45% in size
Summary of the method: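 Following 5 h attachment, HCT-116 p53RE-bla cells took up compound for 16 h at 37 C; the reporter was read with B/G FRET substrate (2 h RT), and viability then via CellTiter-Glo ATP luminescence.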

[11] = p53 small molecule agonists, cell-based qHTS assay (AID 1963582; active = well fitted activation curve with a large enough effect in the signal ratio in the repeat runs, not every such curve was filed as active; the % refers to the signal ratio)
Summary of the method: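 In this cell-based concentration-response screen, a p53 response element drives beta-lactamase; cells received DMSO-borne compounds after 5 h culture and were incubated a further 16 h before FRET substrate development.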

[12] = biological target: 5-hydroxytryptamine receptor 2A (Homo sapiens) (UniProt P28223); experiment: 5-hydroxytryptamine receptor 2A (HTR2A) small molecule antagonists, cell-based qHTS assay (AID 1963586); also: nearly all actives have a fitted effect of over 45% in size
Sequence of 5-hydroxytryptamine receptor 2A (Homo sapiens) (P28223 whole entry, looked up): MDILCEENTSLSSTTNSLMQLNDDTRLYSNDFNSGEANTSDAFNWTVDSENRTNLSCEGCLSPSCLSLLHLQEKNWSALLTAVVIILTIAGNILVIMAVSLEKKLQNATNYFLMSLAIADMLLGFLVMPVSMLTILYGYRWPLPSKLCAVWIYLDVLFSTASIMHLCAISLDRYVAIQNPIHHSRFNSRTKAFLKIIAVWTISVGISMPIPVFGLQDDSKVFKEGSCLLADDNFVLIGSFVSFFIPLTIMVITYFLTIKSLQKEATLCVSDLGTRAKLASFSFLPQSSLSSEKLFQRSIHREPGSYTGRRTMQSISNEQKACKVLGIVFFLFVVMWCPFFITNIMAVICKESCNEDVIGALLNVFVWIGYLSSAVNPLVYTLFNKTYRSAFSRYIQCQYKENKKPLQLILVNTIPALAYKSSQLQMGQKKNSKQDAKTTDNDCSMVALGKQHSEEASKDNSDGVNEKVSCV
Summary of the method: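 Antagonist-mode intracellular calcium assay: DOI (4 nM) added after 5 min compound pre-incubation at room temperature to dye-loaded HTR2A-CHO cells. Fluorescence followed for 3 min, sampled every second.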

[13] = biological target: Muscarinic acetylcholine receptor M1 (Homo sapiens) (UniProt P11229); experiment: Cholinergic receptor muscarinic 1 (CHRM1) small molecule antagonists, cell-based qHTS assay (AID 1963588); also: nearly all actives have a fitted effect of over 40% in size
Sequence of Muscarinic acetylcholine receptor M1 (Homo sapiens) (P11229 whole entry, looked up): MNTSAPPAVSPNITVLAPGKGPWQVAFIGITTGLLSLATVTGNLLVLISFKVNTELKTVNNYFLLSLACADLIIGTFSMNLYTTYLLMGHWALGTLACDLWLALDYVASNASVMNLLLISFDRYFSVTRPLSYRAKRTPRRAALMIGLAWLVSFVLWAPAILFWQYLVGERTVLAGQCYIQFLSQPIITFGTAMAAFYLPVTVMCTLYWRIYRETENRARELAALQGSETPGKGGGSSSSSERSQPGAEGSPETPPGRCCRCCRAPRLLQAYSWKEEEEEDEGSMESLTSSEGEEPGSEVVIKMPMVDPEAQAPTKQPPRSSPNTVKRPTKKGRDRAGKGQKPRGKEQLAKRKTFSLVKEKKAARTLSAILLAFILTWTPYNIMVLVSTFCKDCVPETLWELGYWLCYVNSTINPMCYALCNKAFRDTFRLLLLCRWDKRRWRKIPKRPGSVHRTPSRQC
Summary of the method: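 CHRM1-CHO calcium-flux assay, antagonist mode. Cells were seeded 18 h, dye-loaded 1 h at 37 C and given compound for 5 min at RT, then acetylcholine was added at 50nM. FDSS fluorescence was read 3 min; 15 concentrations, three runs.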

[14] = biological target: Muscarinic acetylcholine receptor M1 (Homo sapiens) (UniProt P11229); experiment: Cholinergic receptor muscarinic 1 (CHRM1) small molecule agonists, cell-based qHTS assay (AID 1963589); also: nearly all actives have a fitted effect of over 35% in size
Summary of the method: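 Measures agonist-induced intracellular calcium rise. Stable human CHRM1 CHO line, 1 h dye load at 37 C, compounds from DMSO, kinetic fluorescence read.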

[15] = cAMP Responsive Elements (CRE) small molecule agonists, cell-based qHTS assay (AID 1963590)
Summary of the method: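 A CRE-responsive beta-lactamase reporter in HEK 293T cells was used. Treatment ran 3 h at 37 C; detection used LiveBLAzer B/G FRET substrate for 2 h at room temperature.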

[16] = cAMP Responsive Elements (CRE) small molecule antagonists, cell-based qHTS assay (AID 1963591; active = well fitted inhibition curve with a large enough effect in the signal ratio in the repeat runs, not every such curve was filed as active; the % refers to the signal ratio)
Summary of the method: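 HEK293T cells carrying a CRE-driven beta-lactamase reporter receive compound and NKH477 (0.25 uM final) for 3 h. Fluorescence from LiveBLAzer B/G FRET substrate is read after 2 h at room temperature.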

[17] = biological target: Beta-2 adrenergic receptor (Homo sapiens) (UniProt P07550); experiment: Adrenergic beta2 receptor (ADRB2) small molecule antagonists, cell-based qHTS assay (AID 1963592); also: series mostly up to about 92 µM; nearly all actives have a fitted effect of over 50% in size
Sequence of Beta-2 adrenergic receptor (Homo sapiens) (P07550 whole entry, looked up): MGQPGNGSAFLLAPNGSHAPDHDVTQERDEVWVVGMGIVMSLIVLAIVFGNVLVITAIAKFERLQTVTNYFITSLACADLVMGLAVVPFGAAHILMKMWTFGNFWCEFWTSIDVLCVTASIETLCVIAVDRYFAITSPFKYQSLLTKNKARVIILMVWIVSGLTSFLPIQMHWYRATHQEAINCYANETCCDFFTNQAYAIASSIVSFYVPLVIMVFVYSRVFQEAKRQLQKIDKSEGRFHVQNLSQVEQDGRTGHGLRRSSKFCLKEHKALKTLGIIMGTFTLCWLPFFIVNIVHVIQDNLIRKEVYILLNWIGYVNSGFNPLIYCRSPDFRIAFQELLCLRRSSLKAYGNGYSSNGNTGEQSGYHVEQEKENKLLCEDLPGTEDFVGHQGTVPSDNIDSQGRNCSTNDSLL
Summary of the method: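 Cells (CHO, stable ADRB2 overexpression) incubated 18-20hr at 37C; compounds added from DMSO; agonist mix (1nM isoproterenol, 100uM IBMX, 25uM Ro-20-1724) added; 0.5hr RT; d2-cAMP and anti-cAMP-cryptate added; 1hr RT; 665/615 nm read.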

[18] = biological target: D(2) dopamine receptor (Homo sapiens) (UniProt P14416); experiment: Dopamine D2 receptor (DRD2) small molecule agonists, cell-based qHTS assay (AID 1963594); also: nearly all actives have a fitted effect of over 35% in size
Sequence of D(2) dopamine receptor (Homo sapiens) (P14416 whole entry, looked up): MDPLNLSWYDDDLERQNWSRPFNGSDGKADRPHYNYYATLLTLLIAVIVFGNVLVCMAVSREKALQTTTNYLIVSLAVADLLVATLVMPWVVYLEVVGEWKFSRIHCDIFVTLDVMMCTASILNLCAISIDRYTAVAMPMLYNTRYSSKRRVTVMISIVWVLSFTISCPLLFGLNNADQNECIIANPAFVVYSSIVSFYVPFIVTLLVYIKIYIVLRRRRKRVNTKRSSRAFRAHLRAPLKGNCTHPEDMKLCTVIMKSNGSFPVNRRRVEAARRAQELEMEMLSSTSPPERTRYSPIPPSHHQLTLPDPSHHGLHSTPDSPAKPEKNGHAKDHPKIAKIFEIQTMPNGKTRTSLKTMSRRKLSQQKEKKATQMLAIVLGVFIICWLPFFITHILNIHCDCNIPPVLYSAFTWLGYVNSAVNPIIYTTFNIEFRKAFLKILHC
Summary of the method: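 cAMP accumulation in DRD2-HEK293 cells measured by HTRF after 1 h detection; compounds added 10 min before NKH477 (200nM […]) forskolin-analogue stimulation, 30 min at room temperature, with Ro20-1724 present at 0.1 mM final.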

[19] = biological target: D(2) dopamine receptor (Homo sapiens) (UniProt P14416); experiment: Dopamine D2 receptor (DRD2) small molecule antagonists, cell-based qHTS assay (AID 1963595; active = well fitted inhibition curve with a large enough effect in the signal ratio in the repeat runs, with a control signal flat; the % refers to the signal ratio)
Summary of the method: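 Stable D2 receptor HEK293 line, 24 h after seeding. Compound preincubated 10 min, then quinpirole (12 nM) with forskolin analogue NKH477 (200 nM), 30 min, room temperature. Detection by time-resolved FRET of cAMP.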

[20] = biological target: 5-hydroxytryptamine receptor 2A (Homo sapiens) (UniProt P28223); experiment: 5-hydroxytryptamine receptor 2A (HTR2A) small molecule agonists, cell-based qHTS assay (AID 1963587); also: nearly all actives have a fitted effect of over 30% in size
Summary of the method: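 Kinetic calcium-flux fluorescence (2 min, 1 sec intervals) after compound addition in agonist mode. HTR2A-CHO cells were cultured 18 h, then dye-loaded 1 h at 37 C.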

Measured: Potency

COc1ccccc1C=O
not listed: [20]
inactive: all other assays above

Cc1ccc2ccccc2c1[N+](=O)[O-]
not listed: [13] | [15]
inactive: all other assays above

c1ccc2cnncc2c1
not listed: [20]
inactive: all other assays above

Cc1ccc(S(=O)(=O)O)c(C)c1
not listed: [17] | [20]
inactive: all other assays above

O=C(OC(=O)c1ccccc1)c1ccccc1
not listed: [18] | [20]
inactive: all other assays above

CC(C)(O)C(=O)c1ccc(OCCO)cc1
not listed: [20]
inactive: all other assays above

CC1=CCC(=O)O1
not listed: [20]
inactive: all other assays above

O=C(O)CCCCCC(=O)O
not listed: [13]
inactive: all other assays above
